Assay outcomes as filed in PubChem BioAssay.
Mito fusion act – mitochondrial division inhibition or fusion activation. 0.23% of 320,000 active. Potency, µM (doses to about 46.1 µM), inactives show top-dose growth rescue (activation), hits mostly activators. S. cerevisiae fusion-defective mutant growth rescue, CellTiterGlo 48 h; further: potency means the concentration at half of the fitted maximal effect; % of control where 0% means no effect; nearly all actives have a fitted effect of over 45% in size
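Luminescent cell viability in 1536-well qHTS format served as the measure of rescued growth in ts fusion-mutant S. cerevisiae cultured on non-fermentable YPEG for 48 hours at 37C.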
TCR act – T cell receptor activation. 330,000 tested, under 10 active. Potency, µM (highest dose often 9.22 µM), for inactives: at the highest dose activation of IL-2 secretion, actives largely listed as activators. primary human leukocytes, anti-CD3, IL-2 HTRF, 48 h; further: % of control where 0% means no effect
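HTRF read-out of IL-2 secretion: europium cryptate donor excited at 320nm, d2 acceptor emission at 665nm. Cells were primary human leukocytes incubated 48 hr with compounds and a-CD3 beads, supplying TCR signal only.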
GRP78 ERSR act – ER stress response induction in glioma; U87-MG GRP78 promoter luciferase reporter, 16 h; Potency, µM, for inactives: at the highest dose activation, most hits filed as activators; 0.02% of 420,000 active; further: potency means the concentration at half of the fitted maximal effect; series mostly up to about 76 µM; % of control where 0% means no effect; nearly all actives have a fitted effect of over 35% in size
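Stably transfected U87-MG glioma cells carrying a GRP78-based luciferase sensor; 16 h compound incubation. Luminescence end-point read 10 min after Bright-Glo addition at room temperature.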
MBNL1 CUG block – MBNL1-poly(CUG) RNA binding inhibition | 0.036% of 280,000 active | Potency, µM (highest dose often 57.5 µM), for inactives: at the top dose activity change, negative = inhibition, usual class: inhibitors | Q9NR56 | AID 2675 | TR-FRET MBNL1-His/biotin-(CUG)12 binding, 665/545 ratio; active means well fitted inhibition curve with a large enough effect in the signal ratio, with a control signal flat, not every such curve was filed as active; inconclusive means small, poorly fitted or top-dose-only effect, or effect the other way, or a change in a side signal; inactive means no such curve, though single readings can be large or run the other way; the % refers to the signal ratio; further: potency means the concentration at half of the fitted maximal effect; on the % scale 0 is the no-effect control and ±100 the full control effect
Target sequence (Q9NR56 whole entry, looked up): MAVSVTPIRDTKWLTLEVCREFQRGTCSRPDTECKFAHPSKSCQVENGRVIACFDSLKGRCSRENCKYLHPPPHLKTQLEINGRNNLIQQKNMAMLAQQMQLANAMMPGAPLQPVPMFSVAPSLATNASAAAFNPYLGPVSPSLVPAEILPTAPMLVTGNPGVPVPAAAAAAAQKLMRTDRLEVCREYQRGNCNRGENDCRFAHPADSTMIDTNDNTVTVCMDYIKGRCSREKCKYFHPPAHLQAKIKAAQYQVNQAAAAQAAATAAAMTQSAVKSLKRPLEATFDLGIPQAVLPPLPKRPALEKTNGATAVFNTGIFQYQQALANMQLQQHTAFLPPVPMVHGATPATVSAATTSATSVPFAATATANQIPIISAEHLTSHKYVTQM
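MBNL1-His + Biotin-(CUG)12, cpd titration 92 nM–58 uM; Tb anti-His Ab 0.055 ng/ul, SA-XL665 5 nM (final); 60 min RT; ratiometric 665/545 nm, Ex 340 nm; normalized to buffer and full-complex controls.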
AT treatment – candidate therapy for ataxia-telangiectasia. Potency, µM (titrated, usually from 57.5 µM), without a hit: at the top dose activation, hits mostly activators. F2112 A-T fibroblasts, KAP-1 phosphorylation AlphaLISA; neocarzinostatin DNA damage 30 min before lysis. 0.19% of 320,000 active; further: potency means the concentration at half of the fitted maximal effect; % of control where 0% means no effect; nearly all actives have a fitted effect of over 45% in size
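ATM-like activity read as KAP-1 phosphorylation via AlphaLISA donor/acceptor antibody pairs after lysis and 6 hr at 25C. Cells were ATM-null patient fibroblasts (F2112, hTERT), dosed 60 min, then exposed to the DSB inducer NCS for 30 min.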
ClpP mod – qHTS Assay for Activators of ClpP; AID 651965, 2013; Potency, µM (series often up to 57.5 µM), inactives show at the top dose activity change, negative = active; ATP-dependent Clp protease proteolytic subunit (Bacillus subtilis (strain 168)), P80244; purified B. subtilis ClpP, FRET peptide cleavage, 20 min; 1.9% of 340,000 active; active means well fitted falling curve with a large enough effect; inconclusive means small, poorly fitted or top-dose-only effect; inactive means no such curve, though single readings can be large or run the other way; further: potency means the concentration at half of the fitted maximal effect; the source files actives as falling curves though it sought activators and does not explain the sign; nearly all actives have a fitted effect of over 65% in size
Target sequence (P80244 whole entry, looked up): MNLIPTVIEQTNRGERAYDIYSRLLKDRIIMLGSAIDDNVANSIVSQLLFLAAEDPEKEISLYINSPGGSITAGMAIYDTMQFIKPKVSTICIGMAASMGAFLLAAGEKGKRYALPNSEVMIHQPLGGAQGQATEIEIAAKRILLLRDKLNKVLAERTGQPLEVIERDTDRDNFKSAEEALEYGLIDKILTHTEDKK
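Buffer: 100 mM Tris/HCl pH8, 100 mM KCl, 0.05% low protease BSA, 2.5% glycerol, 0.01% Tween-20. ClpP 10 microg/mL final; 20 min RT; delta FRET normalized to ADEP and DMSO controls.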
* hit, by the source's call; ? = inconclusive; . = no result shown; [ ] = another dose, or the depositor's remark. The list is not random: actives were taken first. Their share in the collection is about 1.8%. Unless noted, the call rests on the fitted dose curve; in most records, active means well fitted curve in the direction sought with a large enough effect; inconclusive means small, poorly fitted or top-dose-only effect, or another doubt; inactive means no such curve, though single readings can be large; an effect the other way counts as inactive or inconclusive.

SMILES	Mito fusion act	TCR act	GRP78 ERSR act	MBNL1 CUG block	AT treatment	ClpP mod
COc1cccc(CNC(=O)c2c(OC)cc(=O)n3c2CCN(C(=O)c2ccoc2C)CC3)c1	.	.	0%	.	.	.
COC(=O)C1CCN(Cc2ccc3c(c2)CN(C(=O)c2ccc4nc(C)c(C)nc4c2)CCO3)CC1	.	.	4%	.	.	.
N/C(=N\OC(=O)c1ccc(=O)n(Cc2ccccc2)c1)c1ccccn1	-1%	-4%	3%	-4%	2%	28µM*
N#CCCn1nc(-c2ccccc2)cc1-n1c(C(F)(F)F)nc2ccccc21	8%	0%	-4%	-10%	6%	-2%
CCN(CC(=O)NCc1cccs1)C(=O)c1ccc(S(=O)(=O)N(C)c2ccccc2)cc1	.	-9%[46.1 µM]	-3%	.	-8%	22µM*
Cc1nnc2c3ccccc3nc(Nc3ccccc3C(=O)O)n12	.	.	-2%	.	.	16µM*
CC(C)(C)NC(=O)[C@H]1CC[C@H]2[C@@H]3CC=C4C=C(C(=O)O)CC[C@@]4(C)[C@H]3CC[C@]12C	.	.	-1%	.	.	.
CCOC(=O)c1c(C(F)(F)F)nc2ncccn12	0%	4%	-4%	-13%	2%	25µM*
CCC(O)CNC(=O)c1cnn(-c2nccc(-c3cc(C)sc3C)n2)c1C1CC1 (configuration not stated)	.	.	4%	.	.	.
COc1cc(=O)n2c(c1C(=O)N(C)C(C)c1ccco1)CCN(C(=O)c1ccc(C(C)=O)cc1)CC2 (configuration not stated)	.	.	0%	.	.	.
CC(C)C(=O)Nc1ccc([N+](=O)[O-])cc1Br	0%	-2%[46.1 µM]	-4%	?	2%	35µM*
O=C(CC1CCCCC1)N1CCN(c2ccccn2)CC1	-1%	-6%	2%	-8%	-3%	32µM*
O=c1c2ccccc2nc(-c2ccoc2)n1CCc1ccccc1	?	-2%	2%	-9%	0%	25µM*
CC1CC2C3CCC4=CC(=O)C=CC4(C)[C@@]3(F)C(O)CC2(C)[C@@]1(O)C(=O)CCl (some centres not stated)	.	.	-4%	.	.	.
CC(=O)Nc1ccc2nc(-c3cc(C)ccc3C)[nH]c2c1	.	.	-2%	.	.	4%
CC(C)(C)c1ccc(S(=O)(=O)N[C@H]2CC[C@@H](n3cc(C(=O)N4CCCC4)nn3)CC2)cc1	.	.	-2%	.	.	.
Cc1cc(/C=N\NC(=O)COc2cccc3cccnc23)c(C)n1-c1ccccc1	?	2%[46.1 µM]	3%	-5%	-13%	-3%
OC1(c2cccnc2)CCN(Cc2ccc3c(c2)CN(Cc2cccc(F)c2F)CCO3)CC1	.	.	-5%	.	.	.
CC(OC(=O)CCN=C1NS(=O)(=O)c2ccccc21)C(=O)NCc1ccccc1 (configuration not stated)	1%	-2%	-3%	.	-2%	1%
NS(=O)(=O)c1ccc(CCNc2nc3c(-c4cccc(F)c4)nnn3c3ccccc23)cc1	-4%	-1%[46.1 µM]	1%	.	6%	22µM*
Cc1ncc2c(c1CNC(=O)/C=C/c1cccs1)CCN(C(=O)c1cc(C(C)C)on1)C2	.	.	-3%	.	.	.
CC(C)c1nc2sc3c(=O)n(N)cnc3c2c2c1COC(C)(C)C2	-5%	-8%[46.1 µM]	-1%	15%	1%	16µM*
CCOC(=O)CSc1nc(C)c2cc(C)c(C)cc2n1	12%	0%	0%	2%	5%	.
CC(C)=CC[C@@H](O)C1=CC(=O)c2c(O)ccc(O)c2C1=O	.	.	1%	.	.	.
CSCC[C@H](N)C(=O)N[C@@H](CCC(=O)O)C(=O)N[C@H](C(=O)NCC(=O)N[C@@H](Cc1c[nH]c2ccccc12)C(=O)N[C@@H](Cc1ccc(O)cc1)C(=O)N[C@@H](CCCNC(=N)N)C(=O)N[C@@H](CO)C(=O)N1CCC[C@H]1C(=O)N[C@@H](Cc1ccccc1)C(=O)N[C@@H](CO)C(=O)N[C@@H](CCCNC(=N)N)C(=O)N[C@H](C(=O)N[C@H](C(=O)N[C@@H](Cc1cnc[nH]1)C(=O)N[C@@H](CC(C)C)C(=O)N[C@@H](Cc1ccc(O)cc1)C(=O)N[C@@H](CCCNC(=N)N)C(=O)N[C@@H](CC(N)=O)C(=O)NCC(=O)N[C@@H](CCCCN)C(=O)O)C(C)C)C(C)C)C(C)C	.	.	-1%	.	.	.
SMILES	Mito fusion act	TCR act	GRP78 ERSR act	MBNL1 CUG block	AT treatment	ClpP mod
OC(CNCC1CCCO1)Cn1c2ccc(Cl)cc2c2cc(Cl)ccc21 (configuration not stated)	-16%	.	-17%	-8%	5%	-5%
Clc1ccc(-c2ccc(/C=N/Nc3cc(N4CCOCC4)nc(N4CCOCC4)n3)o2)cc1	-6%	5%[46.1 µM]	3%	10%	5%	7.9µM*
Cc1ccc2cc(CN(CCCN3CCOCC3)C(=O)NC3CCCCC3)c(=O)[nH]c2c1C	3%	-1%	0%	-10%	4%	28µM*
CCc1cc(-c2oncc2-c2ccc(OC)cc2)c(O)cc1OC	.	.	-10%	.	.	.
CCC1(C2CCN(C(=O)c3ccc(C)c(C)c3)CC2)NC(=O)N(CCc2scnc2C)C1=O (configuration not stated)	.	.	-1%	.	.	.
COC(=O)c1cc2c(ccn2-c2ccc(F)cc2)n1Cc1ccc(OC(C)=O)cc1	?	2%[46.1 µM]	0%	0%	.	28µM*
O=C(Nc1ccncc1)c1ccc(NS(=O)(=O)c2cccc(F)c2)cc1	-1%	0%[46.1 µM]	-3%	.	3%	32µM*
COc1ccc2cc(C#N)c(NC(C)C)nc2c1	-1%	2%	-3%	2%	8%	22µM*
CC(=O)Nc1ccc(NC(=O)c2ccc(NS(=O)(=O)c3cc(C(C)(C)C)cc(C)c3C)cc2)cc1	1%	3%[46.1 µM]	-3%	.	1%	28µM*
COc1cccc(Oc2coc3c(CN4CCOCC4)c(O)ccc3c2=O)c1	-3%	-19%	0%	3%	-1%	20µM*
COC(=O)c1ccc(C2C(C#N)=C(C)NC3=C2C(=O)CC(C)(C)C3)cc1 (configuration not stated)	1%	6%	-5%	9%	5%	22µM*
CN(C)c1cccc(C(=O)NCC2Cc3cccc(-c4cncnc4)c3O2)c1 (configuration not stated)	.	.	1%	.	.	.
O=c1c(-c2nnc(SCc3ccc(Cl)cc3Cl)o2)cccn1Cc1ccccc1	6%	5%	-3%	10%	6%	3.2µM*
CC(CNC(=O)c1ccc(Cn2c(=O)c3cccn3c3cccnc32)cc1)c1ccccc1 (configuration not stated)	.	.	-3%	.	.	?
COc1cccc(/C=C/c2onc(C)c2S(=O)(=O)N2CCC(C(=O)N3CCC(C)CC3)CC2)c1	.	.	-2%	.	.	32µM*
COc1cccc(CNC(=O)c2cnn(-c3ncc4c(n3)-c3ccccc3CCC4)c2C)c1OC	.	.	0%	.	.	.
CN(C)c1ccc(C=Nc2ccccc2C(N)=O)cc1	-2%	6%	-12%	-7%	-1%	25µM*
COc1cc2[nH]c3c(=O)n(CCN(C(C)C)C(C)C)cnc3c2cc1OC	4%	-6%	-1%	-7%	.	28µM*
COc1ccc(S(=O)(=O)N2CCCCCC2)cc1C(=O)Nc1cc(C)ccn1	18%	-4%	-3%	.	-14%	-7%
O=C(C(Cc1ccccc1)N1C(=O)C2C3C=CC(C3)C2C1=O)N1CCCCCC1 (configuration not stated)	-1%	5%	-4%	-9%	.	1%
COc1ccc(CNc2nc3ccccc3c3nc(-c4ccccc4)nn23)cc1	.	.	-1%	.	.	28µM*
